Rows were chosen to be rich in hits. Some 5% of all compounds tested hit in one or more screens of this group.
Vaccinia mCherry – vaccinia inhibition (mCherry reporter). 0.63% of 310,000 active. Vaccinia virus mCherry reporter infection, fluorescence. Potency, µM (titrated, usually from 36.5 µM), for inactives: at the highest dose activity change, negative = inhibition, actives largely listed as inhibitors; calls by dose curve; tested in A549 cells; note: potency is the fitted concentration of half-maximal effect; nearly all actives have a fitted effect of over 35% in size
VACV Venus inh – inhibitors of vaccinia virus (Venus reporter) | Vaccinia virus Venus reporter expression, fluorescence | Potency, µM (series often up to 36.5 µM), for the others: at the highest dose activity change, negative = inhibition, most hits filed as inhibitors | 0.46% of 330,000 active | AID 720580; calls by dose curve; tested in A549 cells; note: potency is the fitted concentration of half-maximal effect; nearly all actives have a fitted effect of over 30% in size
Tb PYK inh – T. brucei pyruvate kinase inhibition | Q57TT1 | TbPYK enzyme, Kinase-Glo Plus ATP luminescence, 45 min | Potency, µM (series often up to 76.8 µM), inactives show at the top dose activity, negative = inhibition, hits mostly inhibitors | 0.12% of 410,000 active; note: potency is the fitted concentration of half-maximal effect; nearly all actives have a fitted effect of over 50% in size
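Readout: single end-point luminescence (Kinase-Glo Plus, 10 min). Reaction conditions were TbPYK/substrate plus 130 uM ADP, 45 min at RT, pH 7.2 TEA buffer. No-enzyme wells served as controls, and data were normalized before concentration-response fitting.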
HCMV antiviral – blocks human cytomegalovirus replication | HFF cells, HCMV-luciferase reporter, 72 h; hits give low values | activity change, negative = inhibition, % at 57.5 µM | 4.5% of 410,000 active; in the data active = activity change below about -60%; inconclusive = no clear call, values can overlap the other calls; inactive = above about -39%
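Inhibition of viral replication was scored as loss of reporter luminescence in HFFs infected with HCMV-luciferase (MOI 1 PFU/cell) for 72 h; compounds tested at 2 doses, normalized to buffer and Salinomycin controls.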
LmPK inh – inhibitors of Leishmania mexicana pyruvate kinase | Q27686 | purified LmPK, Kinase-Glo ATP luminescence, 1 h | Potency, µM (top dose mostly 57.5 µM), inactives show at the top dose activity change, negative = inhibition, hits mostly inhibitors | 0.37% of 290,000 active | AID 1721; note: potency is the fitted concentration of half-maximal effect
Target sequence (Q27686 whole entry, looked up): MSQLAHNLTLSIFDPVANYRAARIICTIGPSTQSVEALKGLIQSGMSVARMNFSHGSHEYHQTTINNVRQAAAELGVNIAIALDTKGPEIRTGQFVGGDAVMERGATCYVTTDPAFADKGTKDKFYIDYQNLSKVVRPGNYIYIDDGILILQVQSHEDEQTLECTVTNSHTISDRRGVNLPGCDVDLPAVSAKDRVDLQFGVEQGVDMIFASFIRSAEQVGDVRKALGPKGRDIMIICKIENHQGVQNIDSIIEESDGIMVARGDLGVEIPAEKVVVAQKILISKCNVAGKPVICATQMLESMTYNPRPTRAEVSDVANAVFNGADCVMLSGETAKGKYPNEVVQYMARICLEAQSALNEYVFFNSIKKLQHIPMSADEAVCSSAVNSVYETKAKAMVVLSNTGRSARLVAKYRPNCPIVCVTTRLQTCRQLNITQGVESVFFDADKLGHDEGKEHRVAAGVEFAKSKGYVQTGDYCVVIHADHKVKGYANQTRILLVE
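In 50 mM imidazole pH 7.2 with 7 mM MgCl2, LmPK (0.1 nM) turned over PEP (0.5 mM) and ADP (0.1 mM) for 1 h at room temperature. Luciferase read-out of ATP.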
* hit, by the source's call; i = inactive; ? = inconclusive; . = no result given; + = active, no number. Unless noted, calls come from the whole dose curve; as a rule, active = well fitted curve in the direction sought with a large enough effect; inconclusive = small, poorly fitted or top-dose-only effect, or another doubt; inactive = no such curve, though single readings can be large; an effect the other way counts as inactive or inconclusive. % is set by controls: 0 for no effect and ±100 for the full control effect.

SMILES	Vaccinia mCherry	VACV Venus inh	Tb PYK inh	HCMV antiviral	LmPK inh
O=C(Cc1ccc(S(=O)(=O)N2CCOCC2)s1)N1CCN(S(=O)(=O)c2cccc(Cl)c2)CC1	-10%	-24%	-40%	-32	.
O=C(C1CCN(S(=O)(=O)c2ccccc2)CC1)N1CCc2ccccc21	-2%	0%	-3%	24	-3%
CN(CC(=O)NCc1ccc(F)cc1)S(=O)(=O)c1ccc(Br)s1	?	-18%	-8%	-71*	-6%
C/C(=N\NC(=S)Nc1c(C)cccc1C)c1ccc(OC(F)F)cc1	-17%	-3%	-23%	-86*	4%
Cc1ccccc1CN1C(=O)C(O)(c2c[nH]c3ccccc23)c2cc(Cl)ccc21 (stereo not given)	-14%	-13%	4%	-93*	.
O=C(CCN1CCOCC1)Nc1c(-c2ccccc2)c2cc(Br)ccc2[nH]c1=O	-6%	-23%	0%	23	3%
CCCCN(CC)CCNC(=O)c1cc2c(-c3ccc(Cl)cc3)nn(C)c2s1	10µM*	?	-5%	-100*	-6%
C=CCN=C1S/C(=C/c2cccc([N+](=O)[O-])c2)C(=O)N1CC=C	.	.	-3%	-74*	3%
Cc1cc(C)cc(NC(=O)c2cc3c(=O)n(Cc4ccco4)ccc3nc2C)c1	-4%	-8%	-6%	?	.
COc1ccc(C2CC(C(F)(F)F)n3nc(C(=O)NCc4cn(C)nc4C)c(Cl)c3N2)cc1 (stereo not given)	-11%	-22%	-6%	-72*	8%
O=C1NC2(CCSC2)C(=O)N1CC(=O)N(Cc1ccccc1)C1CCS(=O)(=O)C1 (stereo not given)	i	-7%	-2%	-32	-10%
Cc1cc(C(=O)Nc2nc(-c3ccccn3)cs2)ccc1[N+](=O)[O-]	?	-28%	-13%	-72*	0%
CCCCC(=O)NC(c1cccs1)c1cc(Cl)c2cccnc2c1O (stereo not given)	?	?	-20%	-100*	1%
COc1ccc(-c2nc3scc(CCNS(=O)(=O)c4ccc(Oc5ccccc5)cc4)n3n2)cc1OC	-15%	-9%	1%	-72*	.
COc1ccc(/C(C)=N/NC(=S)NCCc2ccccc2)cc1	-16%	-13%	5%	-114*	5%
Oc1ccccc1C(Nc1nccs1)c1ccc2cccnc2c1O (stereo not given)	8.9µM*	?	2%	-93*	-4%
Cn1c(Cc2c[nH]c3ccccc23)n[nH]c1=S	.	12%	18µM*	69	-5%
NC(=O)C(c1ccc(Cl)cc1)c1ccc(Sc2ccc(Cl)cc2)nn1 (stereo not given)	.	?	-9%	-89*	5%
CCC[N+](CC#Cc1ccccc1)(CCC)CC(=O)c1ccc(Cl)cc1	i	-4%	-2%	-7	-4%
Cn1cc(-c2cc3c(Nc4ccc(OC(F)(F)F)cc4)nccc3[nH]2)cn1	.	.	.	-65*	.
O=[N+]([O-])c1cnccc1Nc1ccccc1	.	.	1%	-13	-2%
CCOC(=O)C1CCCN(C(=O)Cn2ncc3c([nH]c4ccc(C)cc43)c2=O)C1 (stereo not given)	0%	-1%	-4%	-13	2%
O=c1c2ccccc2nc(-c2ccc(Cl)c(Cl)c2)n1O	.	-14%	-13%	-63*	-2%
COc1ccc(Cn2cc(S(=O)(=O)c3ccc(Cl)cc3)c(=O)c3cc4c(cc32)OCO4)cc1	6%	-7%	0%	5	.
COc1ccc(/C(=N/Nc2ncnc3ccccc23)C(=O)O)cc1	10µM*	-26%	4%	87	1%
SMILES	Vaccinia mCherry	VACV Venus inh	Tb PYK inh	HCMV antiviral	LmPK inh
COc1cc(OC)c(N(C)S(=O)(=O)c2cccc(C(=O)NCc3cccs3)c2)cc1Cl	i	?	0%	-18	.
CSc1nc(Oc2cccc(C(F)(F)F)c2)cc(C(F)(F)F)n1	-17%	-23%	-10%	1	-1%
O=C(Nc1ccc(S(=O)(=O)N2CCOCC2)cc1)C1CCN(S(=O)(=O)c2ccc(F)cc2)CC1	-22%	-19%	4%	-66*	.
O=C1N(Cc2ccccc2Cl)c2ccccc2C1(O)c1c[nH]c2ccccc12 (stereo not given)	-4%	-6%	0%	-94*	.
Cc1ccccc1NC(=S)N(C)Cc1cn(C)c2ccccc12	-2%	-16%	13%	-70*	3%
Cc1nc2ccccc2nc1CSc1nncs1	.	.	-10%	32	-4%
O=C(CSCC(=O)N1CCOCC1)Nc1nc(-c2ccc3c(c2)OCO3)cs1	?	8.9µM*	4%	95	2%
COc1cc(NS(=O)(=O)c2ccc(NC(=O)c3ccc(F)cc3)cc2)ncn1	i	-8%	11%	3	-7%
O=[N+]([O-])c1ccc(Cl)c(S(=O)(=O)Nc2ccc(S(=O)(=O)N3CCOCC3)cc2)c1	-8%	-2%	0%	3	4%
O=S(=O)(Nc1ccc(F)cc1F)c1ccc(Br)s1	1%	-9%	-3%	7	.
COc1ccc2c(CNCCc3ccccc3OC)c(C(=O)O)n(Cc3ccc(F)cc3Cl)c2c1	-5%	?	-3%	-108*	.
CC(=O)Nc1cc(O)c2nonc2c1O	11µM*	3.5µM*	.	.	.
O=C(CCC(=O)N1CCOc2ccccc21)NCCCc1ccccc1	3%	-4%	-2%	9	-2%
Cc1c(C(=O)N2CCN(c3ccc([N+](=O)[O-])cc3)CC2)oc2ccccc12	.	.	-8%	-21	.
CC(=O)Nc1ccc(S(=O)(=O)N(C)CC(=O)OCC(=O)c2cc(C)n(-c3ccc4c(c3)OCO4)c2C)cc1	i	-11%	3%	27	1%
CCCc1cc(NCc2ccccn2)n2nc(C)c(-c3ccccc3)c2n1	-26%	-26%	1%	-95*	-2%
COc1ccc(C)cc1S(=O)(=O)Nc1cc2c3c(c1)CC(=O)N3CCC2	?	?	-6%	-11	.
CC(=O)Cn1ncc(Br)c(Br)c1=O	?	?	2%	-105*	0%
CC(=O)c1sc(NC(=O)c2ccccc2F)nc1C	i	-12%	-9%	7	14µM*
CCNC(=S)NNc1nnc(-c2ccccc2)c(-c2ccccc2)n1	?	-21%	-9%	27	5%
O=C(c1cccc(S(=O)(=O)N2CCN(c3ccc(F)cc3)CC2)c1)N1CCCC(C(F)(F)F)C1 (stereo not given)	?	-28%	8%	-61*	.
COc1cccc(C2=NOC(C(=O)Nc3ccc4c(c3)OCO4)C2)c1 (stereo not given)	i	9%	-9%	35	-2%
COCCNC(=O)C(OC(=O)C1=Cc2ccccc2OC1)C(C)C (stereo not given)	-14%	-15%	-2%	?	7%

Screens from PubChem BioAssay.
